This passage reports inhibition results from PubChem BioAssay.

Each structure is given as a SMILES string. A number with no mark means an inactive call. The rule behind the calls is not given here.

Sequence of Pantothenate synthetase (Mycobacterium tuberculosis (strain ATCC 25618 / H37Rv)) (P9WIL5 whole entry, looked up): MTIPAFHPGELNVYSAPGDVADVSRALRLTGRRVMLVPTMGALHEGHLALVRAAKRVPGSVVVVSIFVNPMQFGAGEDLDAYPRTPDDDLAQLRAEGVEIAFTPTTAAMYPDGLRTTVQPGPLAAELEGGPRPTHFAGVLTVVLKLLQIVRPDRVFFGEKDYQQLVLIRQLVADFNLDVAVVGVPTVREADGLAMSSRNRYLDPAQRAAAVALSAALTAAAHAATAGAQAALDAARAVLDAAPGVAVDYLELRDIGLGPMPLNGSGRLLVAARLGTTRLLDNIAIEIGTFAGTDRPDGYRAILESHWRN

The assay has as its target Pantothenate synthetase (Mycobacterium tuberculosis (strain ATCC 25618 / H37Rv)) (UniProt P9WIL5). The assay can be described thus: Recombinant Mtb pantothenate synthetase (PanC) inhibitors, coupled enzyme, confirmatory (AID 375).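 Note: 0% = full reaction with vehicle and 100% = no enzyme background.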 As to conditions: coupled enzyme assay; at 10 µM, active compounds read high.
By inhibition is commonly meant the drop in the measured response relative to a control, in per cent. Turning to `COc1ccc(Br)cc1CNC(=O)C1CCCN(S(C)(=O)=O)C1` (stereo not given), the inhibition is 6%. Regarding `COc1cc(C(=O)Nc2nc(-c3cccs3)cs2)cc(OC)c1OC`, the inhibition is 0%. On to `COc1ccc(S(=O)(=O)Cc2ccc(C(=O)N3CCN(c4ccccc4)CC3)o2)cc1`, for which the inhibition is 0%. The result for `CCN(CC)C(=O)C1CCC(CNS(=O)(=O)c2cccc3cccnc23)CC1` (stereo not given) reads 0%; that for `COc1ccc(-c2noc(CCCC(=O)O)n2)cc1`, 8%. The result for `CCOc1cc(-c2nc(-c3ccc(C)nc3OCC)no2)cc(OCC)c1OCC` reads 0%; that for `C=CCn1c(=O)n(CCOC)c(=O)c2sc3ccccc3c21`, 0%. Consider `COc1cccc(OCc2nc3c4cnn(-c5ccccc5)c4ncn3n2)c1`, for which the inhibition was 0%.

Consider `CCN(CC)CCOc1cccc(C(C)C)c1`, for which the inhibition was 4%.

Consider `O=C(COc1ccccc1)N1CCN(C(=O)c2cccc(F)c2)CC1`, for which the inhibition was 1%. In the case of `O=C(O)CCCCCCC1C(=O)NC(=O)N1CCC(O)C1CCCCC1` (stereo not given), the inhibition was 0%. `COC(=O)c1cn(-c2ccccc2)nc1C(=O)OC`: the inhibition was 2%. In the case of `CCCCn1c(SCc2cccnc2)nc2c1c(=O)n(C)c(=O)n2C`, the inhibition is 0%. As to `COc1c2occc2c(OC)c2c(=O)cc(C)oc12`, the inhibition is 8%. As to `CCOC(=O)N1CCC(N2C(=O)c3ccccc3C2Nc2ccc3c(C)cc(=O)oc3c2)CC1` (stereo not given), the inhibition was 4%.

With `O=C(NCCSCc1ccco1)Nc1cccc(Cl)c1`, the inhibition was 3%. As to `CCOC(=O)c1ccc(NC(=O)CC2SC(=NC)N(C)C2=O)cc1` (stereo not given), the inhibition was 2%. With `O=C(c1cnn2c1NC(c1ccco1)CC2C(F)(F)F)N1CCN(c2cccc(Cl)c2)CC1` (stereo not given), the inhibition was 4%. The result for `CC[N+](C)(CC)CCOC(=O)C(O)(c1ccccc1)C1CCCCC1` (stereo not given) reads 0%. Turning to `CC(Sc1n[nH]c(=O)[nH]c1=O)C(=O)OCc1ccccc1` (stereo not given), the inhibition is 2%. On to `CCOC(=O)C1=C[C@]2(CC)CCCN3CCc4c(n1c1ccccc41)[C@@H]32`, for which the inhibition was 4%.

With `CCOC(=O)c1oc2c(CN3CCN(C)CC3)c(O)ccc2c(=O)c1-c1ccccc1OC`, the inhibition was 0%.

As for `Cc1onc(-c2ccccc2Cl)c1C(=O)Nc1cnn(Cc2ccccc2)c1`, the inhibition was 0%.

`CN(C)S(=O)(=O)c1ccc2c(c1)C(CC(=O)O)OC2=O` (stereo not given): the inhibition was 4%. The result for `C/C(CC(O)(/C=N/O)c1ccccc1)=N\O` (stereo not given) reads 1%; that for `C=CCn1c(COc2ccc(Cl)cc2)nnc1SCC(=O)N1CC(=O)Nc2ccccc21`, 0%; that for `COCCCNC(=O)c1c(N)n(-c2cccc(S(N)(=O)=O)c2)c2nc3ccccc3nc12`, 2%.

Take `CN1/C(=C\C(=O)Nc2cccnc2)c2ccccc2CC1(C)C`: the inhibition is 3%.

Consider `COC(=O)c1ccccc1OCC(=O)NC1CCCCC1`, for which the inhibition was 0%.

Consider `COCCn1c(C)cc(C(=O)COC(=O)CCN2C(=O)c3ccccc3C2=O)c1C`, for which the inhibition is 0%.

Turning to `COc1ccc(N(CC(=O)Nc2ccc3c(c2)OCCO3)S(=O)(=O)c2cccnc2)cc1`, the inhibition is 0%. Consider `COc1cc(NC(=O)c2cc(OC)c(OC)c(OC)c2)c(OC)cc1NC(=O)CN1CCCCC1`, for which the inhibition is 1%. Turning to `COc1ccccc1NC(=O)N1CCCC1C(=O)NC1CCCCC1` (stereo not given), the inhibition is 0%. With `O=C(NCc1ccco1)Nc1ccc2nsnc2c1`, the inhibition was 6%. Turning to `Cc1ccc(NC(=O)CSc2nnc(CNC(=O)c3c(F)cccc3Cl)o2)cc1`, the inhibition was 3%. Turning to `CC(=NCC1CCNCC1)C1=C(O)CC(C)(C)CC1=O`, the inhibition is 0%.

On to `Cc1cc(Cl)ccc1OCCCC(=O)N1CCOCC1`, for which the inhibition is 0%.

On to `COC(=O)c1ccc(CSc2nnnn2Cc2ccccc2)cc1`, for which the inhibition is 0%.

For `COc1ccc(-c2noc(COc3ccc(Cl)c(C)c3)n2)cc1`, the inhibition is 0%. The result for `C=CCn1c(SCn2nnc3ccccc3c2=O)nnc1-c1ccc(Br)cc1` reads 2%.
